Laboratory results reported in PubChem BioAssay AID463173 (ICCB-Longwood Screening Facility, Harvard Medical School, 2010).
Out of some 52,000 compounds screened, about 4,300 (8.3%) were called active. This excerpt belongs to a sample that is enriched for actives. Values without a mark were called inactive. Rule as the data show it: active = survival mostly below about 52% (no sharp cut-off); inactive = mostly above about 56%.

system: DeltatarO mutant; experiment: S. aureus survival, RN4220 and DeltatarO strains – OD600, teichoic acid synthesis inhibitors, primary screen (AID 463173); details: S. aureus RN4220 wild type/DeltatarO growth, OD600, 18 h, hits give low values, screened at 18.75 µg/mL (by protocol)

With `Cc1ccc(S(=O)(=O)NCCc2cn3ccsc3n2)cc1` as the compound, how does the survival read?
The survival was 64%.

Which survival does the source give for `CCOC(=O)N1CCN(C(=O)CN(c2cc(C)ccc2OC)S(=O)(=O)c2ccc(C)cc2)CC1` here?
Its survival is 87%.

`CC1CCCCN1C(=O)c1cc(-c2ccccc2)on1` (configuration not stated) was tested. Which survival did it give?
The survival was 88%.

For `CCc1cccc(CC)c1NC(=O)Cn1nnc2sc(-c3ccccc3)cc2c1=O`, which survival is on record?
The survival was 49%.

`CC(=O)c1c(C)n(-c2ccc(Cl)cc2)c2ccc(OC(=O)COc3ccccc3)cc12` was tested. Which survival did it give?
The survival was 63%.

With `Cc1ccc(OCc2nc(-c3ccc(C(=O)N4CCN(c5cc(Cl)ccc5C)CC4)cc3)oc2C)cc1` as the compound, how does the survival read?
Its survival is 76%.

`Cc1ccc(C(=O)Nc2ccc3oc(-c4cccnc4)nc3c2)c(Cl)c1` was tested. Which survival did it give?
Its survival is 88%.

How did the survival turn out when `Cc1ccsc1CN1CCc2nc(Nc3ccccc3)ncc2C1` was run?
The survival was 61%.

With `CCC1CN(C(=O)N2CCC(C(=O)NCc3ccco3)CC2)c2ccccc2O1` (configuration not stated) as the compound, how does the survival read?
Its survival is 66%.

`Cc1cc2nc(-c3ccc(Br)cc3)cc(C(F)(F)F)n2n1` was tested. Which survival did it give?
Its survival is 37% (active).

Which survival does the source give for `CNS(=O)(=O)c1cn(CC(=O)N2CCN(c3ccc(Cl)cc3)CC2)cc1S(=O)(=O)NC` here?
The survival was 106%.

`O=C(O)CSc1nc2ccccc2c(=O)n1-c1ccccc1` was tested. Which survival did it give?
The survival was 78%.

`CCOc1ccccc1Nc1cc(-c2ccccc2)nc(C)n1` was tested. Which survival did it give?
Its survival is 60%.

How did the survival turn out when `Cc1ccccc1NC(=O)c1sc2nc(-c3cc4ccccc4oc3=O)[nH]c(=O)c2c1C` was run?
Its survival is 52%.

How did the survival turn out when `CCOC(=O)c1ccc(NS(=O)(=O)c2ccc(Br)s2)cc1` was run?
The survival was 38% (active).

Which survival does the source give for `COc1ccccc1CNC(=O)CCC1N=C2c3ccccc3N=C(SCC(=O)NCCc3ccccc3)N2C1=O` (configuration not stated) here?
The survival was 131%.

For `CCOC(=O)c1c(-c2ccc(C)cc2)csc1NC(=O)c1nc(SCC)ncc1Cl`, which survival is on record?
Its survival is 84%.

How did the survival turn out when `O=C(NCCc1ccccc1)c1ccc(CS(=O)Cc2ccc(Cl)cc2)o1` (configuration not stated) was run?
The survival was 74%.

How did the survival turn out when `CCOC(=O)c1ccc(CN(Cc2ccc(C)cc2)S(=O)(=O)c2ccc(NC(C)=O)cc2)cc1` was run?
The survival was 73%.

How did the survival turn out when `CCc1ccc(NC(=O)C2CCCN(S(=O)(=O)c3cccc4cccnc34)C2)cc1` (configuration not stated) was run?
Its survival is 58% (active).

How did the survival turn out when `COCCCNC(=O)CSc1nc2c(sc3ccccc32)c(=O)n1CCc1ccccc1` was run?
The survival was 72%.

For `Cc1ccc(CCNC(=O)c2ccc(Nc3nc4ccccc4n4nnnc34)cc2)cc1`, which survival is on record?
The survival was 72%.

With `CCCCCCSc1n[nH]c(=O)[nH]c1=O` as the compound, how does the survival read?
The survival was 78%.

`COc1cc(C(=O)N2CCN(CCc3ccncc3)CC2)cc(OC)c1OC` was tested. Which survival did it give?
Its survival is 89%.

`COc1cccc(CNC(=O)c2ccc3oc(=O)n(Cc4ccccc4)c3c2)c1` was tested. Which survival did it give?
Its survival is -1% (active).

Which survival does the source give for `Cc1c(C(=O)N(Cc2ccco2)Cc2ccccc2Cl)oc2ccc(F)cc12` here?
Its survival is 42% (active).

For `CCCCN(CC)CCCNC(=O)c1cn(CC)c2ccc(S(=O)(=O)N3CCOCC3)cc2c1=O`, which survival is on record?
Its survival is 89%.

For `Cc1ccc(NC(=O)C2CC=CCC2C(=O)N2CCCCC2)cc1` (configuration not stated), which survival is on record?
Its survival is 69%.

Which survival does the source give for `CC(C)(C)c1ccc(-c2nc3cc(NC(=O)c4cc5ccccc5o4)ccc3o2)cc1` here?
Its survival is 71%.

With `Cc1ccc(CNC(=O)CSC2=Nc3ccccc3C3=NC(C)C(=O)N23)cc1` (configuration not stated) as the compound, how does the survival read?
The survival was 71%.

How did the survival turn out when `CCC(C)NC(=O)Cn1c(=O)n(Cc2ccc(C(=O)NCc3ccccc3OC)cc2)c(=O)c2ccccc21` (configuration not stated) was run?
The survival was 84%.

How did the survival turn out when `CCc1ccccc1N(C)C(=O)c1cn(CC(C)C)c(=O)c2cc(OC)c(OC)cc12` was run?
The survival was 73%.

With `O=C(NCCCN1CCN(c2ccccc2)CC1)c1nnc(Cc2c(F)cccc2Cl)o1` as the compound, how does the survival read?
Its survival is 71%.

How did the survival turn out when `Cn1c(SCc2ccccc2F)nc2c([nH]c3ccccc32)c1=O` was run?
Its survival is 97%.

With `Cc1cc(C)cc(NS(=O)(=O)c2ccc(-n3cccn3)cc2)c1` as the compound, how does the survival read?
The survival was 75%.

Which survival does the source give for `O=C(Nc1cccnc1N1CCOCC1)c1cc2ccccc2oc1=O` here?
The survival was 79%.

`CCCCSc1nnc2c(n1)OC(c1ccc(Br)s1)N(C(C)=O)c1ccccc1-2` (configuration not stated) was tested. Which survival did it give?
Its survival is 47%.

Which survival does the source give for `O=C(NCc1ccccc1Cl)c1ccc(CS(=O)(=O)c2ccc(Br)cc2)o1` here?
Its survival is 127%.

Which survival does the source give for `CCOC(=O)c1cc2oc(C)cc2n1CCCN1C(=O)c2ccccc2C1=O` here?
The survival was 0% (active).

Which survival does the source give for `COc1ccc(Cl)cc1NC(=O)CSc1nc(-c2cccs2)cc(C(F)(F)F)n1` here?
Its survival is 35% (active).

Which survival does the source give for `Cc1nc2nc(NC(=O)c3ccc(F)cc3)[nH]n2c(=O)c1Cc1ccccc1` here?
The survival was 101%.

For `Cc1oc(C(C)(C)C)cc1C(=O)NCCO`, which survival is on record?
Its survival is 77%.

`CCn1cc(C(=O)OCC(=O)Nc2cc(Cl)ccc2C)c(=O)c2ccc(C)nc21` was tested. Which survival did it give?
The survival was 74%.

Which survival does the source give for `O=C1CCSc2ccc(S(=O)(=O)Nc3cccc(C(F)(F)F)c3)cc2N1` here?
Its survival is -2% (active).

How did the survival turn out when `COc1ccc(C2C=C(c3ccccc3)Nc3nc(NC(=O)c4ccc(C)cc4)nn32)cc1` (configuration not stated) was run?
The survival was 44% (active).

With `CCc1cccc(-n2c(=O)c3cccnc3n2CC(=O)Nc2ccc(OC)c(Cl)c2)c1` as the compound, how does the survival read?
Its survival is 104%.

For `Cc1ccc(CN2CCCn3nc(C(=O)NCCc4ccc(Cl)cc4)cc3C2=O)cc1`, which survival is on record?
The survival was 71%.

For `Cc1cc(=O)[nH]c2nnc(SCC(N)=O)n12`, which survival is on record?
The survival was 69%.

For `Cc1cccc(C)c1Nc1nc2ccccc2nc1NS(=O)(=O)c1ccccc1`, which survival is on record?
The survival was 79%.

Which survival does the source give for `CCOc1ccc2c(c1)c(=O)c(S(=O)(=O)c1ccc(C)cc1)cn2CC(=O)Nc1ccc(C)cc1` here?
The survival was 66%.

`CC1=C(C(=O)Nc2ccc(C)cc2C)C(c2cc(Br)ccc2F)n2ncc(C(=O)Nc3ccc(C)cc3)c2N1` (configuration not stated) was tested. Which survival did it give?
The survival was 89%.

With `Cc1cc(=O)[nH]c2nnc(SCc3ccc(Cl)cc3Cl)n12` as the compound, how does the survival read?
The survival was 123%.

Which survival does the source give for `COc1ccc(-c2nc3ccccc3o2)cc1NC(=O)c1ccc(N2CCC(C)CC2)c([N+](=O)[O-])c1` here?
Its survival is 66%.

How did the survival turn out when `CCOC(=O)c1c(Nc2ccc(OCC)cc2)nnc(-c2ccccc2)c1-c1ccccc1` was run?
Its survival is -2% (active).

`CC(NC1CCCC1)c1ccccc1` (configuration not stated) was tested. Which survival did it give?
Its survival is 84%.

Which survival does the source give for `COc1ccccc1NC(=O)C1=C(C)Nc2ncnn2C1c1ccccn1` (configuration not stated) here?
Its survival is 52%.

Which survival does the source give for `COc1ccc(CCNC(=O)CSc2nc3nc(C)c(Cc4ccc(C)cc4)c(C)n3n2)cc1OC` here?
The survival was 55%.
